Screening data as filed in PubChem BioAssay.
NPC1 promoter act: activates the NPC1 promoter; Huh7 NPC1 promoter luciferase reporter, 24 h; Potency, µM (series often up to 9.22 µM), actives largely listed as activators; 320,000 tested, 2.4% active; AID 485313; also: nearly all actives have a fitted effect of over 60% in size
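Luminescence read-out of NPC1 promoter-driven luciferase in stably transfected Huh7 cells; compounds delivered in DMSO and left 24 h at 37C, 5% CO2, qHTS titration format.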
FLuc counter: firefly luciferase modulation, counter-screen for miR-21 project. purified FLuc, Km substrates, luminescence inhibition. P08659. Potency, µM (highest dose often 57.5 µM), actives largely listed as inhibitors. 360,000 tested, 6.9% active; also: nearly all actives have a fitted effect of over 55% in size
Target sequence (P08659 whole entry, looked up): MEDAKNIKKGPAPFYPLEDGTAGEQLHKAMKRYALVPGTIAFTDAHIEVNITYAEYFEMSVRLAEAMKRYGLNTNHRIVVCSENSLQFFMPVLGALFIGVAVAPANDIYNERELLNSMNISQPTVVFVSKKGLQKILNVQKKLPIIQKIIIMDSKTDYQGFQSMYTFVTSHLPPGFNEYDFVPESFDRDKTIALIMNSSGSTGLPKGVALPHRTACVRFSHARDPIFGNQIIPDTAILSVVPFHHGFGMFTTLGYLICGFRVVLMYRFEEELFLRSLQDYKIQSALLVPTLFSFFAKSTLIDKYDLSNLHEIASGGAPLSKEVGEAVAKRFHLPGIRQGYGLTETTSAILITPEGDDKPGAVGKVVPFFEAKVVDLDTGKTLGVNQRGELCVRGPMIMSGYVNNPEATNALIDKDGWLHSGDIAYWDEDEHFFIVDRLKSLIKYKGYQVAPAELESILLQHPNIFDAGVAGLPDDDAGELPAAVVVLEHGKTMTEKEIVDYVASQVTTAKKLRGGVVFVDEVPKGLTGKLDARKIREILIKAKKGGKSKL
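Biochemical qHTS of compounds, final roughly 60 µM downward over six points, against 10 nM purified firefly luciferase using Km concentrations of substrates (10 uM D-luciferin, 10 uM ATP) in Tris acetate pH 7.5 buffer; luminescence output.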
ELG1 genotoxic: genotoxicity induction in ELG1-luciferase HEK293T cells; 330,000 tested, 1.3% active; HEK293T ELG1-luciferase reporter, luminescence, 16 h; AID 504466; Potency, µM (series often up to 46 µM), usual class: activators; also: nearly all actives have a fitted effect of over 60% in size
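Reporter readout depends on ELG1 protein level, which increases with genetic stress. After 16 hr compound exposure at 37 °C, luciferase activity was quantified using ONE-Glo.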
ELG1 DNA repair: blocks ELG1-dependent DNA repair in HEK293T cells; HEK293T ELG1-luciferase reporter, luminescence, 16 h; DNA damage induced by 5-fluorouridine; 330,000 tested, 2.3% active; Potency, µM (top dose mostly 46.1 µM), hits mostly inhibitors; AID 504467; also: nearly all actives have a fitted effect of over 55% in size
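Reporter activity after DNA damage by 5-fluorouridine is monitored. Compound-treated cells incubate 16 hr at 37 °C, then ONE-Glo is added for 30 min before luminescence reading.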
SMN2 splice enh: increases expression of the SMN2 splice variant. Potency, µM (doses to about 46.1 µM), actives largely listed as activators. HEK293 SMN2-luciferase splicing reporter, luminescence, 30-36 h. 210,000 tested, 2.8% active; also: nearly all actives have a fitted effect of over 55% in size
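HEK293 cells carry an SMN2 minigene-luciferase reporter in which exon 7 inclusion puts luciferase in frame. Cells were seeded at 2000 cells/well, attached for 10-12 hours, then exposed to compounds for 30-36 hours at 37C before ONE-Glo luminescence.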
Rab9 promoter act: activators of Rab9 promoter | Huh7 Rab9 promoter-luciferase reporter, luminescence, 24 h | Potency, µM (titrated, usually from 9.22 µM), actives largely listed as activators | 320,000 tested, 2.8% active | AID 485297; also: nearly all actives have a fitted effect of over 60% in size
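Cells were plated at 1500 per well in reduced-serum medium with 10% FBS and left 2 h. Compound in DMSO was then added for 24 h at 37 °C. Reporter signal was read by luminescence after 10 min with luciferase detection reagent.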
Numbers stand for hits; - = inactive; ? = inconclusive; . = no result given; [ ] = dose if it differs, or a comment. Sampled rows, rich in hits. Any-hit rate of the full collection: about 9.2%. Calls follow the shape of the dose curve; as a rule, active = well fitted curve in the direction sought with a large enough effect; inconclusive = small, poorly fitted or top-dose-only effect, or another doubt; inactive = no such curve, though single readings can be large; an effect the other way counts as inactive or inconclusive.

SMILES | NPC1 promoter act | FLuc counter | ELG1 genotoxic | ELG1 DNA repair | SMN2 splice enh | Rab9 promoter act
CCS(=O)(=O)C1=NN2C(=N)/C(=C\c3ccc(OC(=O)c4ccco4)c(OC)c3)C(=O)N=C2S1 | - | ? | - | - | . | -
Cc1ccc(NC(=O)CSc2nc3c(oc4ccccc43)c(=O)n2-c2ccc(F)cc2)c(C)c1 | . | - | . | . | - | .
CCOC(=O)c1c(-c2ccccc2)csc1NC(=O)c1nn(CC)cc1Br | - | - | - | 11.6µM | - | -
Fc1ccc(C2=CC(c3ccco3)n3ncnc3N2)cc1 (stereo not given) | - | - | - | - | - | -
O=C(/C=C/c1ccc(Br)cc1)c1ccco1 | - | 3.38µM | ? | ? | -[1.84 µM] | -
COc1ccccc1C(=O)NNC(=O)c1ccc(Cl)cc1 | - | 15µM | - | - | . | -
CC(C)(C)n1ncc2c(=O)n(Cc3cc(F)c(F)cc3Cl)cnc21 | . | - | . | . | . | .
COCCOC(=O)c1[nH]c2c(c1C)C(=O)C(C(=O)OC)C(C)C2 (stereo not given) | ? | 9.5µM | 16µM | ? | 11µM | 3.5µM
O=C(NC1CC(=O)N(c2ccc(Cl)cc2)C1)c1cccs1 (stereo not given) | . | - | . | . | . | .
CC(=O)c1ccc(NC(=O)Nc2nnc(N3CCCC(C)C3)s2)cc1 (stereo not given) | . | - | . | . | . | .
O=C(CCN1C(=O)/C(=C/c2ccc3c(c2)OCO3)SC1=S)Nc1ccc(C(=O)O)cc1 | - | 9.53µM | - | - | . | -[1.84 µM]
COC(=O)c1ccc(C(=O)NCCCCO)cc1 | - | - | - | ? | - | -
COc1cc(/C=C/c2nc3ccccc3c(=O)[nH]2)cc(OC)c1OC | - | ? | - | - | . | -[1.84 µM]
Cc1ccc(C(=O)Nc2cccc([N+](=O)[O-])c2)cc1S(=O)(=O)Nc1ccc(NC(=O)c2ccccc2)cc1 | - | - | - | 5.17µM | ? | -
Brc1ccc(C2=Nc3ccccc3C(c3ccncc3)=NN2)cc1 | - | - | - | - | . | -
Oc1c(Br)cc(Br)c(/C=N/n2c(-c3ccccc3)n[nH]c2=S)c1Br | - | - | - | - | . | -
Oc1ccc(-c2[nH]nc(-c3ccccc3)c2-c2nc3ccccc3[nH]2)cc1 | - | - | - | - | - | -
COc1ccccc1NC(=O)Cn1nnc(C(=O)Nc2ccccc2)c1N | - | - | - | - | - | -
O=C(Nc1ccnn1C1CCN(C(=O)c2ccc(F)c(Cl)c2)CC1)C1CC1 | - | - | - | - | . | -
CCSc1nncn1/N=C/c1ccc(OC)c(OC)c1 | - | ? | ? | ? | ? | -
Cc1ccc(NC(=O)Cn2ncc(Cl)c(Cl)c2=O)cc1S(=O)(=O)N1CCCCC1 | - | - | - | 15µM | . | -
Cn1c(C(=O)Nc2ccccc2)cc2sccc21 | ? | 13.5µM | ? | ? | ? | ?
Cc1cccc(NC(=O)c2cccc(NC(=O)c3ccccc3)c2)n1 | - | 21µM | - | - | . | -
CN(C)S(=O)(=O)c1cccc(NC(=O)COC(=O)/C=C/c2ccco2)c1 | - | ? | - | ? | - | -
O=C(Nc1nnc(-c2ccccc2Cl)o1)c1cccnc1 | ? | 19µM | ? | ? | ? | ?
SMILES | NPC1 promoter act | FLuc counter | ELG1 genotoxic | ELG1 DNA repair | SMN2 splice enh | Rab9 promoter act
O=C(CCSc1nnc(-c2ccco2)o1)Nc1ccc(F)cc1 | - | - | - | - | - | -
CCC(=O)Nc1cccc(NC(=S)NC(=O)c2cc3ccccc3o2)c1 | 1.1µM | 0.6µM | 23µM | ? | 2.8µM | 1.1µM
Cc1cc(NC(=O)c2ccc(F)cc2)no1 | ? | 17µM | ? | ? | . | ?
COc1ccc(OCC(=O)Nc2cccc(-c3nc4ccccc4o3)c2)cc1 | 4.47µM | ? | ? | ? | - | ?
CCn1c(=O)cc(SCC(=O)N2CCN(C3CCCCC3)CC2)c2ccccc21 | - | - | - | ? | 10µM | -
COc1ccc(/C=C(\C#N)C(=O)N=CN(C)C)cc1 | - | 13µM | - | ? | - | -
CSc1nnc(-c2ccc(C(F)(F)F)nc2C)o1 | - | - | - | - | . | -
COc1ccc(NC(=O)c2cccc(OS(=O)(=O)N(C)C)c2)cc1 | 1.6µM | 6µM | - | ? | 11µM | 2µM
CCCCN(CCCC)C(=O)CSc1nnc(-c2cc(OC)c(OC)c(OC)c2)o1 | - | - | - | 10µM | - | -
COc1ccc(OC)c(NC(=O)CSc2nnnn2-c2ccc3c(c2)OCO3)c1 | - | - | - | - | 35µM | -
O=C(O)C(Cc1c[nH]c2ccccc12)N1C(=O)c2ccccc2C1=O (stereo not given) | - | - | - | - | . | -
Cc1cccc(Nc2nc(C)cc(C)n2)c1 | - | - | - | - | . | -
Cc1ccccc1-c1nc(CS(=O)CC(=O)NCc2ccccn2)c(C)o1 (stereo not given) | - | - | - | - | . | -
CCC1CCCCN1C(=O)CCc1nnc(C2CCCCC2)o1 (stereo not given) | - | ? | - | ? | . | -
COc1cccc(CNC(=O)c2cc3oc4ccccc4c3n2C)c1OC | - | ? | - | ? | 16µM | -
COc1cc(CCC(=O)Nc2sccc2C#N)cc(OC)c1OC | - | - | - | 23.1µM | . | -
O=C(Nc1ccc(Cl)cn1)C1CCN(c2ncnc3c2nc2n3CCCCC2)CC1 | - | - | - | 2.1µM | . | -
Cc1ccc2nc(Cl)c(/C=N/Nc3ccc(C(=O)O)cc3)cc2c1 | 0.32µM | 0.067µM | ? | ? | . | 0.45µM
COc1ccc(CN(C)CC(=O)Nc2sc3c(c2C#N)CCC3)cc1OC | - | - | - | ? | - | -
COc1cccc(-c2nc(N3CCNCC3)c3ccccc3n2)c1 | . | . | . | . | - | .
CCCCCC(=O)Nc1cccc(C2=NOC3(C2)C[C@@H](C(N)=O)N(C(=O)Cc2ccc([N+](=O)[O-])cc2)C3)c1 (stereo not given in full) | - | - | - | 13µM | . | -
COc1ccc(-c2cc(=O)c3c(O)c(OC)c(O)cc3o2)cc1 | 3.2µM | 0.27µM | 1.8µM | ? | . | 3.5µM
COc1ccc(NC(=O)c2scc(S(=O)(=O)C(C)C)c2N)cc1 | 2.5µM | 6µM | ? | ? | . | 1.1µM
CC(C)c1ccc(NC(=O)c2cccc(Br)c2)cc1 | 1.4µM | 3µM | 21µM | ? | 14µM | 0.71µM
O=c1c2ccccc2nnn1CSc1ccc2c(c1)OCCO2 | 1.58µM | 9.53µM | - | ? | 7.08µM | 1.78µM
SMILES | NPC1 promoter act | FLuc counter | ELG1 genotoxic | ELG1 DNA repair | SMN2 splice enh | Rab9 promoter act
NNC(=O)c1nn(-c2ccc(Cl)cc2)cc1O | ? | 13µM | - | - | . | ?
c1ccc(CCn2nnc3ccccc32)cc1 | 3.2µM | 11µM | ? | ? | . | 3.2µM
CN(CC(=O)Nc1sc2c(c1C#N)CCCCC2)Cc1nc2ccccc2c(=O)[nH]1 | - | - | - | 23.1µM | - | -
Fc1cccc(Cl)c1CN1CCN(c2nc3ccccc3s2)CC1 | 2.5µM | 5.4µM | 15µM | ? | . | 2.5µM
CCOc1ccc(/C=C2\SC(=S)N(CCC(=O)Nc3ccc(C(=O)O)cc3)C2=O)cc1 | - | 2.69µM | - | ? | . | -
C=CCNC(=O)/C(=C/c1cccc([N+](=O)[O-])c1)NC(=O)c1ccccc1 | - | - | - | - | - | -
